Results filed as inconclusive are left out. Active and inactive are the calls of the source. The call rests on the fitted dose curve; in most records, active means well fitted inhibition curve with a large enough effect; inconclusive means small, poorly fitted or top-dose-only effect; inactive means flat fitted curve, though single readings scatter.
Tests used:
Assay in all cases: qHTS profiling for inhibitors of Plasmodium falciparum proliferation (AID 504749); further: nearly all actives have a fitted effect of over 60% in size
Conditions in all cases: P. falciparum in erythrocytes, SYBR Green DNA, 72 h; series mostly up to 28.7 µM
ATS95 = tested on: ATS95
Outline: (§1)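 Parasite proliferation within erythrocytes, 72 h exposure. Endpoint: SYBR Green I fluorescence after overnight lysis at room temperature. Controls: 0.29 uM artemisinin, DMSO.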

C2A = tested on: C2A
Outline: as §1

CP215 = tested on: CP215
Outline: as §1

CP250 = tested on: CP250
Outline: as §1

CP252 = tested on: CP252
Outline: as §1

CP256 = tested on: CP256
Outline: as §1

CP262 = tested on: CP262
Outline: as §1

CP265 = tested on: CP265
Outline: as §1

CP266 = tested on: CP266
Outline: as §1

CP268 = tested on: CP268
Outline: as §1

CP269 = tested on: CP269
Outline: as §1

CP325 = tested on: CP325
Outline: as §1

CP329 = tested on: CP329
Outline: as §1

CP335 = tested on: CP335
Outline: as §1

Dd2 = tested on: Dd2
Outline: as §1

ECU = tested on: ECU
Outline: as §1

P93_24 = tested on: P93_24
Outline: as §1

PAD = tested on: PAD
Outline: as §1

PC26 = tested on: PC26
Outline: as §1

SC27B = tested on: SC27B
Outline: as §1

Measured: Potency
Potency means the concentration at half of the fitted maximal effect.

O=C(CC1NCCC[C@H]1O)Cn1cnc2cc(Br)c(Cl)cc2c1=O (stereo not given in full)
inactive: CP262
active: ATS95 2 µM | C2A 3.16 µM | CP215 3.79 µM | CP250 2.82 µM | CP252 1.12 µM | CP256 3.16 µM | CP265 5.01 µM | CP266 3.79 µM | CP268 3.38 µM | CP269 2.69 µM | CP325 3.38 µM | CP329 3.38 µM | CP335 0.601 µM | Dd2 0.708 µM | ECU 5.01 µM | P93_24 1.41 µM | PAD 2.24 µM | PC26 3.79 µM | SC27B 11.2 µM

— PubChem BioAssay (NCATS)
